Results reported in PubChem BioAssay.
Active and inactive are the calls of the source.

Legend:
[1] = binders of probe aFSTL3 on microarray, primary screen, stem cell growth factor project, biochemical, small-molecule microarray, fluorescence 635/667 (AID 1064); conditions: higher = more signal;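 note: measures binding of the biotinylated anti-FSTL3 antibody to printed compounds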
[2] = binders from COS7 lysate, DM2A8 probe, primary screen, torsin A project, cell lysate, small-molecule microarray, fluorescence 635/667 (AID 1065); conditions: higher = more signal, COS7 lysate expressing mutant human TOR1A
[3] = binders of probe aFGF2 on microarray, primary screen, stem cell growth factor project, biochemical, small-molecule microarray, fluorescence 635/667 (AID 1067); conditions: higher = more signal;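 note: measures binding of biotinylated aFGF2 protein to printed compounds on slides; z-score merges feature fluorescence and signal-to-noise across triplicate slides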
[4] = binders of probe aFGF10 on microarray, primary screen, stem cell growth factor project, biochemical, small-molecule microarray, fluorescence 635/667 (AID 1071); conditions: higher = more signal;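 note: score merges 667 nm spot intensity and signal to noise from triplicate slides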
[5] = molecular target: Neurogenic locus notch homolog protein 2 (Homo sapiens) (UniProt Q04721); assay: Notch2 binders on small-molecule microarrays, primary screen, biochemical, small-molecule microarray, 635 nm fluorescence, stem cell growth factors (AID 1073); conditions: Notch2 binding, higher = more signal
Sequence of Neurogenic locus notch homolog protein 2 (Homo sapiens) (Q04721 whole entry, looked up, canonical isoform): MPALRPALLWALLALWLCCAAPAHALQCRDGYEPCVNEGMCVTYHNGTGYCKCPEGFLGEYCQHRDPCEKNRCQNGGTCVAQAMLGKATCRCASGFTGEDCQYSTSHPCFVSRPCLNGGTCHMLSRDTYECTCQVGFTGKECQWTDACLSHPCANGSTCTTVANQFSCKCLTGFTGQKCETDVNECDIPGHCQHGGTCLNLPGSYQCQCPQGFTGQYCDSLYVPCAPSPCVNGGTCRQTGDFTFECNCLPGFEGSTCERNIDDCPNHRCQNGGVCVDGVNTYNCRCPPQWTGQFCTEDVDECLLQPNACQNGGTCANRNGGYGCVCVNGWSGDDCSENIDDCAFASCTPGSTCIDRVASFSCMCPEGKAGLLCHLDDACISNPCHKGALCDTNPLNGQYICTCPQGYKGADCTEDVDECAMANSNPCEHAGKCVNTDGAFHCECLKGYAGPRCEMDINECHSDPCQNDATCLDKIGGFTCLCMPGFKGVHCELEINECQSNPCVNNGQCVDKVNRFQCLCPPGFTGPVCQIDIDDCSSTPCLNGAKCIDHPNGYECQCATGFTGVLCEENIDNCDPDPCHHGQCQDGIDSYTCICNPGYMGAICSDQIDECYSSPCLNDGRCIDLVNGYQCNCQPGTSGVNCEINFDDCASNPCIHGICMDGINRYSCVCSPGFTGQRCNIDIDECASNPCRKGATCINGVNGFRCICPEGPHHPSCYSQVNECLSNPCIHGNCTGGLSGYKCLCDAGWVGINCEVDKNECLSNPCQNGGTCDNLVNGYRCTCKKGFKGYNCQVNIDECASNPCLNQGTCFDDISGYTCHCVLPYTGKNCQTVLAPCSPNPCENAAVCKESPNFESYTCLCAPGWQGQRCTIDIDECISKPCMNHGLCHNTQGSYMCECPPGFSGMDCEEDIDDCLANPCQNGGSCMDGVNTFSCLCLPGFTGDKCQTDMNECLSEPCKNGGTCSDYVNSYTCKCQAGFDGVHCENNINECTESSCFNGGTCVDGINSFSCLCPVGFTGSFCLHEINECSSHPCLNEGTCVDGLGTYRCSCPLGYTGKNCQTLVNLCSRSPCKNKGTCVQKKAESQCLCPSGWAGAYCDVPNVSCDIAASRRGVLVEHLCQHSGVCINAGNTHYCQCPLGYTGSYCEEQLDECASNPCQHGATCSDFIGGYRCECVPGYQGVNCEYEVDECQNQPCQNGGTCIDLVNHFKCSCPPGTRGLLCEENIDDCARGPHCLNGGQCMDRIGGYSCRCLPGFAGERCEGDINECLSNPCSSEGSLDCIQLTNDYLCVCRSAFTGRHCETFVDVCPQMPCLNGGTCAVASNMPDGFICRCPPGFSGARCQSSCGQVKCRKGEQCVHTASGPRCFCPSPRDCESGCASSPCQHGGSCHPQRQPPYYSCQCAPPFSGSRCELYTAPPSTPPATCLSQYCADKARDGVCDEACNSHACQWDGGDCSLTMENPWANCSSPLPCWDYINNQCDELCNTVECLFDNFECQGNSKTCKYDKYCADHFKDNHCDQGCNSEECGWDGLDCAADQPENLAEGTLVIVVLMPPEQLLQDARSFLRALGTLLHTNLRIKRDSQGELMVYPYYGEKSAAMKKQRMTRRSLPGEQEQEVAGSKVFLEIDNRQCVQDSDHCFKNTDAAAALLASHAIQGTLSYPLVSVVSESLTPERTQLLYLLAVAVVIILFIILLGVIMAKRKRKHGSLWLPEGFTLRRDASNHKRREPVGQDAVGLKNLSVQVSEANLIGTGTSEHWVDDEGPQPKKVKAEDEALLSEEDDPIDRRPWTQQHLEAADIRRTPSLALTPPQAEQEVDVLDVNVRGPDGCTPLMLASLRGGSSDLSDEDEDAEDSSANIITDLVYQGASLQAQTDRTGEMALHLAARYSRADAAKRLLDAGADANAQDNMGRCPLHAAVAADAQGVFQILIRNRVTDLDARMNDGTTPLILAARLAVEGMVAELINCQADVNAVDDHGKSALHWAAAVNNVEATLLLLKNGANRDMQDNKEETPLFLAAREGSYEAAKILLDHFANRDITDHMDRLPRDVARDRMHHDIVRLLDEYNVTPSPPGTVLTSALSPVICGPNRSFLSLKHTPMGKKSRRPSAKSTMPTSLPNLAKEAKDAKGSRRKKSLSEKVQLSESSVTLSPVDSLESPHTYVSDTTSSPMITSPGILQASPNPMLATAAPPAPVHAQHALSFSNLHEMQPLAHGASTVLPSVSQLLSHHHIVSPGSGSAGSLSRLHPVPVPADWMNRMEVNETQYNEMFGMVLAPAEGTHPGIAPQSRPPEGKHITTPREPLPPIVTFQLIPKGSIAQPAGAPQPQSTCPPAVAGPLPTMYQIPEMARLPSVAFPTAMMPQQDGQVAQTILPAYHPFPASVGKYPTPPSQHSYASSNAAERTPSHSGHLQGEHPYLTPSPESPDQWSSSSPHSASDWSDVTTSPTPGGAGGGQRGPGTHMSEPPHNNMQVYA

[6] = molecular target: Pro-neuregulin-1, membrane-bound isoform (Homo sapiens) (UniProt Q02297); assay: NRG1 binders on small-molecule microarrays, primary screen, psychiatric disease protein project, biochemical, small-molecule microarray, fluorescence 635/667 (AID 1075); conditions: NRG1 binding, 635 nm fluorescence, higher = more signal;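 note: score combines 667 nm spot fluorescence with signal to noise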
Sequence of Pro-neuregulin-1, membrane-bound isoform (Homo sapiens) (Q02297 whole entry, looked up, the tested form may be a part, canonical isoform): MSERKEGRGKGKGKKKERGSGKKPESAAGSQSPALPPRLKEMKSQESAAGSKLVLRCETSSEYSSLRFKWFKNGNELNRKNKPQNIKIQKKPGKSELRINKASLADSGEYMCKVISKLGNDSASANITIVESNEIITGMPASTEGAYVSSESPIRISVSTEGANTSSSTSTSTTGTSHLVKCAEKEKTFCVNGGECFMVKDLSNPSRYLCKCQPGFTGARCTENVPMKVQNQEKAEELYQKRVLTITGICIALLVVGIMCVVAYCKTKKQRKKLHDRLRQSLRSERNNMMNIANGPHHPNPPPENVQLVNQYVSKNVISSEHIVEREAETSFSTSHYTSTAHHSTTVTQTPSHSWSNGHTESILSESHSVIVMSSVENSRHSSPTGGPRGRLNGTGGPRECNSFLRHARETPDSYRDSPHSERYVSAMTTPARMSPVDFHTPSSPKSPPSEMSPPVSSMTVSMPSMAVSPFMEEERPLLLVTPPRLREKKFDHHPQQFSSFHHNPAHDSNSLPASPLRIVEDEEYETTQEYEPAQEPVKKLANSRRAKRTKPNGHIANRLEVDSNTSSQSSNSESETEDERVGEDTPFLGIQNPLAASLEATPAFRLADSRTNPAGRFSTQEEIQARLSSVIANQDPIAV

[7] = tested on: Neuregulin-1 EGF-like domain; assay: binders of neuregulin-1 EGF-like domain, primary screen, biochemical, small-molecule microarray, 635 nm fluorescence (AID 1081); conditions: small-molecule microarray binding, higher = more signal;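 note: binding of the protein to compounds printed on small-molecule microarray slides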
[8] = FRG1 promoter luciferase signal modulators, primary screen, FRG1 inhibition for FSHD, cell-based, C2C12 myotubes, firefly/Renilla luciferase, luminescence (AID 1084); conditions: higher = more signal, called active from +8 up or from −8 down
[9] = binders of probe aFST on microarray, primary screen, stem cell growth factor project, biochemical, small-molecule microarray, fluorescence 635/667 (AID 1086); conditions: higher = more signal;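 note: score merges 667 nm fluorescence with signal-to-noise of each printed compound spot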
[10] = binders of probe aHhip on microarray, primary screen, stem cell growth factor project, biochemical, small-molecule microarray, fluorescence 635/667 (AID 1087); conditions: higher = more signal;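 note: score merges spot fluorescence at 667nm with spot signal to noise ratio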
[11] = tested on: PRMT1 (protein arginine N-methyltransferase 1); assay: PRMT1 binders on small-molecule microarrays, primary screen, biochemical, small-molecule microarray, 635 nm fluorescence (AID 1088); conditions: small-molecule microarray binding, higher = more signal;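 note: binding of Prmt1 protein to compounds spotted on small-molecule microarray slides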
[12] = yeast growth modulation, basal conditions, primary screen, YJM789 clinical isolate, OD600, 24 h (AID 1089);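 note: growth of clinical yeast isolate S. cerevisiae YJM 789 seeded 1000 cells per well; test concentration not given here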; conditions: S. cerevisiae YJM789 growth, higher = more signal, called active from +8 up or from −8 down
[13] = fission yeast growth modulation, primary screen, strain 972, OD600, 24 h, no modulator (AID 1090);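 note: basal condition with compound alone and no growth modifier present; test concentration not given here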; conditions: S. pombe 972 growth, higher = more signal, called active from +8 up or from −8 down
[14] = S. cerevisiae growth modulation with rapamycin, primary screen, strain BY4716, OD600, 96 h (AID 1091); conditions: higher = more signal, called active from +8 up or from −8 down; note: test concentration not given here
[15] = molecular target: Torsin-1A-interacting protein 2 (Homo sapiens) (UniProt Q8NFQ8); assay: LULL1 binders on small-molecule microarray, primary screen, cell lysate, human LULL1 lysate, 635/667 nm fluorescence (AID 1092); conditions: hLULL1 lysate binding, 635 nm fluorescence, higher = more signal;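 note: probe is lysate of COS7 cells overexpressing human LULL1; score merges per-feature 667 nm fluorescence with signal-to-noise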
Sequence of Torsin-1A-interacting protein 2 (Homo sapiens) (Q8NFQ8 whole entry, looked up): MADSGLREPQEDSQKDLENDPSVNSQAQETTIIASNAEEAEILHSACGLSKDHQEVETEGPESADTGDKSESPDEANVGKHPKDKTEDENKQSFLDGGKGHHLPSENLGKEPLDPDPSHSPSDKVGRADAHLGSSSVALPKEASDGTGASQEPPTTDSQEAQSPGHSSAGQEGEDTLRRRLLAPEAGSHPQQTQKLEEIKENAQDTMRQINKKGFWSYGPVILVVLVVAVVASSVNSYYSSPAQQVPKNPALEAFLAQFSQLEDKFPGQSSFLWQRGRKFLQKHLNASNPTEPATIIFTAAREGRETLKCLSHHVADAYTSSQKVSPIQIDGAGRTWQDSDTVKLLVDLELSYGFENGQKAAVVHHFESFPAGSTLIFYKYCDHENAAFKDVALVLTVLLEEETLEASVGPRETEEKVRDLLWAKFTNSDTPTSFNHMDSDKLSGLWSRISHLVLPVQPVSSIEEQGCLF

[16] = E. coli growth modulation, two-sided OD650, primary screen, E. coli filamentation project, strain DRC41, 24 h (AID 1093); conditions: OD650, 24 h, higher = more signal, called active from +8 up or from −8 down;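 note: MC1000 strain lacking acrAB efflux and sulA so SOS filamentation is blocked; test concentration not given here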
[17] = small-molecule microarray binders of probe aLefty2, primary screen, biochemical, biotinylated probe, 635/667 nm fluorescence (AID 1094); conditions: higher = more signal;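 note: score merges spot fluorescence near 667 nm with spot signal-to-noise ratio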
[18] = tested on: Noggin (protein binding on small-molecule microarray); assay: Noggin binders on small-molecule microarray, primary screen, biochemical, 635/667 nm fluorescence (AID 1095); conditions: 635 nm fluorescence, higher = more signal;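 note: score merges 667 nm feature fluorescence with signal to noise over triplicate slides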
[19] = molecular target: Neurogenic locus notch homolog protein 3 (Homo sapiens) (UniProt Q9UM47); assay: NOTCH3 binders on small-molecule microarray, primary screen, biochemical, 635/667 nm fluorescence (AID 1096); conditions: NOTCH3 binding, 635 nm fluorescence, higher = more signal
[20] = small-molecule microarray binders of probe aEGFR, primary screen, biochemical, biotinylated probe, 635/667 nm fluorescence (AID 1097); conditions: higher = more signal;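 note: probe is a biotinylated anti-EGFR antibody binding compounds printed on slides; score combines fluorescence near 667 nm and signal to noise of each spot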

| Structure (SMILES) | composite z-score [1] | composite z-score [2] | composite z-score [3] | composite z-score [4] | composite z-score [5] | composite z-score [6] | composite z-score [7] | z-score [8] | composite z-score [9] | composite z-score [10] | composite z-score [11] | z-score [12] | z-score [13] | z-score [14] | composite z-score [15] | z-score [16] | composite z-score [17] | composite z-score [18] | composite z-score [19] | composite z-score [20] |
| --- | --- | --- | --- | --- | --- | --- | --- | --- | --- | --- | --- | --- | --- | --- | --- | --- | --- | --- | --- | --- |
| C=CCOC(=O)[C@@H]1[C@H]2C(=O)O[C@H](c3ccccc3)[C@H](c3ccccc3)N2[C@H](c2ccc(OCCOC(=O)[C@H]3C[C@H]4C(=O)NCC(=O)N4[C@H]3c3cccc(OCCO)c3)cc2)[C@@]12C(=O)Nc1ccc(I)cc12 | -0.0708 | 0.727 | -0.0383 | -0.0265 | 0.593 | 1.16 | 1.23 | 0.779 (inactive) | 0.275 | -0.0296 | 1.54 | 0.787 (inactive) | 1.44 (inactive) | 3.6 (inactive) | 2.7 | 0.002 (inactive) | -0.0809 | 0.963 | 1.1 | 0.0712 |
| CN(C)C(=O)[C@]1(Cc2ccccc2)N=C(c2ccc(OCCCO)cc2)O[C@@H]1c1ccccc1CN=[N+]=[N-] | -0.106 | 1.31 | -0.0465 | 1.18 | 1.62 | 1.33 | 1.22 | -0.783 (inactive) | 0.879 | -0.126 | 1.53 | -1.8 (inactive) | -0.531 (inactive) | -0.293 (inactive) | 3.15 | 0.702 (inactive) | -0.0153 | 0.605 | 1.07 | 0.0176 |
| CC(C)NC(=O)[C@@]1(c2ccc([N+](=O)[O-])cc2)CC(=O)N(CC23CC4CC(CC(C4)C2)C3)[C@@H]1c1ccc(CO)cc1 | 1.43 | 0.522 | 0.516 | 1.02 | 1.42 | 1.9 | 1.18 | -3.57 (inactive) | 1.86 | 1.11 | 1.54 | -0.383 (inactive) | -0.822 (inactive) | 0.937 (inactive) | 3.03 | 0.267 (inactive) | 0.707 | 1.57 | 1.02 | 0.837 |
| C=C(COC)/C(=C/C[C@@H](OC(C)=O)c1ccccc1OCCO)c1cnc2ccccc2c1 | -0.0428 | 1.58 | -0.0695 | 0.339 | 1.03 | 1.23 | 1.13 | -0.305 (inactive) | 0.278 | -0.169 | 1.56 | 0.27 (inactive) | -0.614 (inactive) | -0.112 (inactive) | 0.895 | 0.359 (inactive) | -0.154 | 1.64 | 1.09 | -0.0828 |
| COc1ccc(C(=O)Nc2ccc(CN3C(=O)[C@@]4(O[C@@H](CCn5cc(CCO)nn5)[C@H]([Si](C)(C)c5ccc(OC)cc5)[C@H]4C)c4ccccc43)cc2)cc1 | -0.249 | 0.269 | -0.0613 | 0.462 | 0.534 | 0.587 | 1.16 | -3.59 (inactive) | 0.859 | -0.137 | 1.34 | 0.704 (inactive) | -6.58 (inactive) | 0.377 (inactive) | 1.26 | -0.583 (inactive) | 0.0868 | 0.926 | 1.11 | -0.0271 |
| CC(C)C[C@H]1NC(=O)C([C@@H](C)OCc2ccccc2)NC(=O)[C@@]23C(=O)N[C@@H](Cc4ccccc4)C2[C@H](C)[C@@]2(C)O[C@H]2C3/C=C/C/C=C\CNC1=O (stereo not given in full) | -0.61 | 0.583 | -0.0712 | 0.775 | 0.831 | 1.21 | 1.06 | 2.71 (inactive) | 0.517 | 3.36 | 1.55 | -0.099 (inactive) | -1.21 (inactive) | 0.206 (inactive) | 2.01 | -0.281 (inactive) | 0.039 | 0.697 | 1.1 | 0.138 |
| C[N+](C)(C)CCCCNC(=O)[C@H]1C[C@H]2C(=O)N[C@@H](Cc3ccccc3)C(=O)N2[C@H]1c1cccc(OCCO)c1 | -0.397 | 1.29 | -0.0375 | 1.21 | 0.641 | 1.06 | 1.36 | 2.28 (inactive) | 0.435 | 0.0373 | 0.982 | -0.0304 (inactive) | 0.351 (inactive) | -1.82 (inactive) | 1.99 | 0.0648 (inactive) | 0.0899 | 1.88 | 1.02 | 0.256 |
| COC(=O)C[C@H]1O[C@@]2(C[C@@H]1[Si](C)(C)C)C(=O)N(C)c1ccccc12 | -0.469 | 0.105 | -0.129 | 0.487 | 0.833 | 0.22 | 0.672 | -0.933 (inactive) | 0.607 | -0.0645 | 0.447 | -2.53 (inactive) | -2.4 (inactive) | -1.5 (inactive) | 1.2 | 1.62 (inactive) | -0.15 | 0.297 | 0.764 | 0.0747 |
| CCCCC(O)C1C=CC2C(=O)N(c3ccccc3)C(=O)C2N1Nc1ccc(C#N)cc1 (stereo not given) | 0.805 | -0.472 | -0.074 | 0.226 | 1.27 | 1.9 | 1.41 | 0.662 (inactive) | 0.941 | -0.112 | 0.771 | 0.243 (inactive) | 0.634 (inactive) | 1.64 (inactive) | 3.14 | -1.11 (inactive) | 0.444 | -0.358 | 0.473 | 0.247 |
| COC(=O)[C@@]1(Cc2ccccc2)[C@H]2c3cc(C(=O)N(C)C)n(Cc4ccc(S(C)(=O)=O)cc4)c3C[C@H]2CN1C(=O)c1ccccc1 | 0.442 | 0.198 | 0.431 | 0.443 | 1.48 | 2.03 | 1.22 | 2.39 (inactive) | 0.744 | -0.118 | -0.541 | 0.407 (inactive) | 0.279 (inactive) | 0.654 (inactive) | 3.51 | -1.59 (inactive) | 0.384 | -0.415 | 1.11 | 0.211 |
| CN(C)CCCNC(=O)[C@@]1(Cc2ccccc2I)c2ccccc2C(=O)N(C2CCCCC2)[C@H]1c1ccc(CO)cc1 | 1.13 | 1.02 | 0.0676 | 0.293 | 1.24 | 0.418 | 1.26 | -3.32 (inactive) | 0.68 | 0.214 | 1.55 | 0.273 (inactive) | -19.5 (active) | -2.99 (inactive) | 2.34 | 0.0304 (inactive) | 0.446 | 0.27 | 0.953 | 0.123 |
| C=CCOC(=O)[C@H]1[C@@H]2C(=O)O[C@@H](c3ccccc3)[C@@H](c3ccccc3)N2[C@@H](c2ccc(OCCOC(=O)[C@H]3C[C@H]4C(=O)N[C@@H](CC(C)C)C(=O)N4[C@H]3c3ccc(O)cc3)cc2)[C@]12C(=O)Nc1ccccc12 | -0.109 | 1.34 | -0.079 | 0.868 | 1.46 | 1.45 | 1.43 | -0.0648 (inactive) | 0.174 | 0.213 | 1.53 | 2.24 (inactive) | 1.47 (inactive) | 3.92 (inactive) | 2.42 | 0.0375 (inactive) | -0.084 | 0.993 | 1.08 | 0.11 |
